Here are results for ten compounds from the supplement of paper PMC10503962.

Structures are written as SMILES.

This assay concerns Trichuris muris adult worms. Briefly: mean motility score (Paragon pixel variance) of adult worms (arbitrary units); higher = more motile worms, i.e. less anthelmintic effect; extreme values may be limits of the assay. The settings on record: 100 µM; 24 h. In a few lines: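 Each drug was tested with three worms in three wells, run over three separate occasions and vehicle and positive controls included. The worms were single adult Trichuris muris from infected NOD SCID mice, held for 24 h at 37°C and 5% CO2 in 100 μL RPMI-1640 with antibiotics and drug at 100 μM (1% v/v DMSO) in 96-well plates. Motility score was derived by Paragon pixel-variance analysis of films from an automated phenotyping platform and averaged over replicate wells.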
As for `O=C(O)[C@@H](O)[C@H](O)C(=O)O` [tartaric acid], the mean motility score turned out to be 3400.
On to `CC(C)N=c1cc2n(-c3ccc(Cl)cc3)c3ccccc3nc-2cc1Nc1ccc(Cl)cc1` [clofazimine], for which the mean motility score turned out to be 3290.
To `CC(C)(C(=O)c1cccnc1)c1cccnc1` [metyrapone] belongs 3950; to `Cc1c(N(C)C)c(=O)n(-c2ccccc2)n1C` [aminopyrine], 2250; to `CC(=O)Nc1cccc(-n2c(=O)n(C3CC3)c(=O)c3c(Nc4ccc(I)cc4F)n(C)c(=O)c(C)c32)c1` [trametinib], 2980.
To `NCC[C@H](O)C(=O)N[C@@H]1C[C@H](N)[C@@H](O[C@H]2O[C@H](CN)[C@@H](O)[C@H](O)[C@H]2O)[C@H](O)[C@H]1O[C@H]1O[C@H](CO)[C@@H](O)[C@H](N)[C@H]1O.O=S(=O)(O)O` [amikacin sulfate] belongs 3880.
In the case of `O=C(O)/C=C/C(=O)O.OCCOCCN1CCN(C2=Nc3ccccc3Sc3ccccc32)CC1.OCCOCCN1CCN(C2=Nc3ccccc3Sc3ccccc32)CC1` [quetiapine fumarate] it was 3120.
For `NS(=O)(=O)Cc1noc2ccccc12` [zonisamide], the mean motility score stood at 2960.
To `Cn1cnc([N+](=O)[O-])c1Sc1ncnc2nc[nH]c12` [azathioprine] belongs 3550; to `CC(=O)O[C@H]1C(=O)[C@@]2(C)[C@H]([C@H](OC(=O)c3ccccc3)[C@]3(O)C[C@H](OC(=O)[C@H](O)[C@@H](NC(=O)c4ccccc4)c4ccccc4)C(C)=C1C3(C)C)[C@]1(OC(C)=O)CO[C@@H]1C[C@@H]2O` [paclitaxel], 1480.
